# From PubChem BioAssay AID686978 (National Center for Advancing Translational Sciences (NCATS), 2013)
# Hit rate of the full screen: of about 420,000 compounds, about 64,000 (15%) were called active. About 27% were inconclusive and are not listed. Calls come from the whole dose curve; as a rule, active = well fitted inhibition curve with a large enough effect; inconclusive = small, poorly fitted or top-dose-only effect; inactive = flat fitted curve, though single readings scatter. A selection follows. A call without a number means that no potency is given here.
# Assay: qHTS for Inhibitors of human tyrosyl-DNA phosphodiesterase 1 (TDP1): qHTS in cells in absence of CPT; note: nearly all actives have a fitted effect of over 55% in size
# Settings: DT40 Tdp1-/- hTDP1 cells, no CPT, ATP luminescence, 48 h; activity change, negative = growth inhibition: at 46.2 µM (top of the series)
# Method in brief: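 Growth of hTDP1-complemented DT40 Tdp1-knockout cells is measured by ATP luminescence after at least 48 hr compound exposure at 37 °C, with DMSO substituting for the 20 nM CPT used in the parallel screen.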
# Potency is the fitted concentration of half-maximal effect.
row,SMILES,Potency
1,O=C(NCC(c1ccc(Cl)cc1)N1CCOCC1)c1ccccc1F (stereo unspecified),13 µM (active)
2,c1ccc(-c2csc(N3CCc4ccccc4C3)n2)cc1,inactive
3,COC(=O)c1ccc(COc2ccc(C#N)cc2)o1,inactive
4,CCOc1cc(C)c(Cl)cc1S(=O)(=O)n1nnc2ccccc21,inactive
5,CC(=O)NCCC(=O)Nc1nc(C)c(Cc2ccc3c(c2)OCO3)s1,inactive
6,COc1ccccc1CNc1ncnc2ccc(-c3ccc4c(c3)OCO4)cc12,inactive
7,CCOCCCN1C(=O)C2C(C(=O)Nc3ccc(OCC)cc3)C3C=CC2(O3)C1C(=O)NC1CCCCC1 (stereo unspecified),inactive
8,O=C(Cn1nnc2ccccc2c1=O)NCc1ccc(Cl)cc1,inactive
9,Cc1ccc2[nH]c3c(=O)n(CC(=O)NC(C)C)ncc3c2c1,inactive
10,COc1ccc(C(=O)NCC(c2ccco2)N2CCc3ccccc32)cc1OC (stereo unspecified),16.4 µM (active)
11,Cc1cc(C)cc(Oc2c(C(F)(F)F)oc3cc(OCC(=O)O)ccc3c2=O)c1,inactive
12,CCOc1nc(NCCN2CCOCC2)nc(Nc2ccc(C)cc2)n1,inactive
13,Cc1ccc2c(c1)nnc1nnc(SCC(=O)O)n12,inactive
14,Cc1cc(N2CCN(c3cccc(C(F)(F)F)c3)CC2)n2nc(-c3ccccc3)nc2n1,inactive
15,COc1ccc(NC(=O)CN2CCN(S(=O)(=O)c3ccc(F)cc3)CC2)cc1Cl,inactive
16,Cc1ccc(N(C(=O)C(F)(F)F)C(C(=O)NC2CCCCC2)c2ccncc2)cc1C (stereo unspecified),18.4 µM (active)
17,Cc1ccc(NC(=O)CSc2nc3c([nH]c4ccccc43)c(=O)n2-c2ccccc2)cc1Cl,23.1 µM (active)
18,O=C(O)CCCC(=O)N1N=C(c2ccco2)CC1c1ccco1 (stereo unspecified),inactive
19,C=CCn1c(-c2sc(-c3ccccc3)nc2C)n[nH]c1=S,23.1 µM (active)
20,O=C(Nc1ccc(C(=O)O)cc1)/C(=C/c1ccc([N+](=O)[O-])cc1)NC(=O)c1ccccc1,inactive
21,Cc1[nH]n(-c2ccccc2)c(=O)c1N=Nc1ccccc1C(=O)N1CCCCC1,inactive
22,CCOC(=O)c1cc2occc2n1CC(=O)N1CCN(C(=O)c2ccco2)CC1,inactive

row,SMILES,Potency
1,CN(C)CCCN(Cc1cc2cc3c(cc2[nH]c1=O)OCCO3)C(=O)NC1CCCCC1,inactive
2,O=C(NN1C(=O)C2C3C=CC(O3)C2C1=O)c1ccncc1 (stereo unspecified),inactive
3,COCCNC(=S)Nc1cc(S(=O)(=O)N2CCOCC2)ccc1N1CCCCC1,16.4 µM (active)
4,CCOC(=O)c1cccc(NC(=O)CN2C(=O)C3CC=CCC3C2=O)c1 (stereo unspecified),inactive
5,COc1ccc(C(=O)Nc2c(Cl)cc(Cl)cc2C(=O)N2CCC(C)CC2)cc1,inactive
6,Cc1cc(C(=O)Nc2nnc(C3CC3)s2)c(C)s1,inactive
7,CCC(C)N(C(=O)CSc1nnnn1-c1ccccc1OC)C1CCS(=O)(=O)C1 (stereo unspecified),inactive
8,O=C(O)c1ccc2c(c1)C(=O)N(NC(=O)c1ccc(O)cc1)C2=O,inactive
9,Cc1cc(C)c2nc(N3CCCC3)c(C#N)cc2c1,inactive
10,CN(Cc1ccccc1)C(=O)CCc1ccccc1,inactive
11,Cn1c(NN)nc2sc3c(c2c1=O)CCC3,29.1 µM (active)
12,CCOc1ccccc1NC(=O)CCS(=O)(=O)c1cccc2nsnc12,inactive
13,CN1CCN(S(=O)(=O)c2ccc(Nc3ccc(F)cc3)nc2)CC1,inactive
14,Cc1ccc(NC(=O)Cn2c(C)csc2=O)cc1,inactive
15,c1ccc(-c2nnc3n2NC(c2ccc4c(c2)OCO4)S3)cc1 (stereo unspecified),inactive
16,Cc1cc(OC(C)C(=O)Nc2sc3c(c2C(N)=O)CCCC3)ccc1Cl (stereo unspecified),inactive
17,CSc1ccc(CNC(=O)C2(C)CCCN2C)cc1 (stereo unspecified),inactive
18,COc1cc(N/C=C2\CC(=O)NC(C)=C2C#N)cc(OC)c1OC,25.9 µM (active)
19,CCc1ccc(-n2c(SCc3cc(=O)n4cc(Br)ccc4n3)nc3[nH]ncc3c2=O)cc1,20.6 µM (active)
20,CCc1ccccc1NC(=O)CCOc1ccccc1,inactive
21,CCOC(=O)CNc1nc(Cl)nc(Nc2ccccc2)n1,inactive
22,CCOC(=O)C1CCCN(C(=O)c2sc3nc(C)nc(N4CCOCC4)c3c2C)C1 (stereo unspecified),inactive

row,SMILES,Potency
1,Cc1ccc(C)c(C(C)NC(=O)C2CCCO2)c1 (stereo unspecified),inactive
2,CN(CC(=O)NC1CCCCC1)S(=O)(=O)c1cccc2cccnc12,inactive
3,CCn1cc(C(=O)N2CC(C)CC(C)C2)c(=O)c2cc(S(=O)(=O)N3CCCC3)ccc21 (stereo unspecified),inactive
4,CCc1cc2c(N3CCN(c4nnc(CC)s4)CC3)ncnc2s1,8.2 µM (active)
5,CCN(CC)C(=O)CN(c1cccc([N+](=O)[O-])c1)S(=O)(=O)c1ccccc1,inactive
6,C#CCOCCOCCOCCNc1nc(N2CCN(C(=O)C([C@@H](C)O)n3cc([C@@H](N)CCCCN)nn3)CC2)nc(N2CCN(C(=O)[C@H](CCCCN)n3cc(CN)nn3)CC2)n1 (stereo partly specified),inactive
7,O=C(Oc1ccccc1)c1ccc2nccnc2c1,inactive
8,Cn1cc(CCC(=O)NCc2ccc3c(c2)OCO3)c2ccccc21,inactive
9,CCOc1cc(/C=C2\C(=N)N3N=C(C)SC3=NC2=O)ccc1OCCOc1ccccc1,inactive
10,CSCc1nnc(NC(=O)c2ccc(S(=O)(=O)N3CCCCC3C)cc2)o1 (stereo unspecified),20.6 µM (active)
11,Cc1ccccc1OCC(=O)N(Cc1cccc(F)c1)C1CCS(=O)(=O)C1 (stereo unspecified),inactive
12,CCOc1cc(N2CCOCC2)c(OCC)cc1NC(=O)c1cc(C)nc2ccccc12,14.6 µM (active)
13,COc1cc2c(cc1OC)C(c1ccccc1Br)NC(=O)C2 (stereo unspecified),inactive
14,Cc1cccnc1NC(=O)CSc1nnc(COc2ccc(C(C)C)cc2)n1C,inactive
15,COc1cccc(NCCC(=O)c2cccc([N+](=O)[O-])c2)c1,14.6 µM (active)
16,CCOC(=O)c1cnc(SCC(=O)NCc2ccco2)nc1N,inactive
17,O=C(Nc1ccc2c(c1)OCCO2)C1CCCC1,inactive
18,Cc1ccc(NC(=O)CCCNC(=O)c2ccc(Cl)cc2)cc1S(=O)(=O)N1CCOCC1,inactive
19,Cc1nc(NCCN)c(C#N)c2c1COC(C)(C)C2,inactive
20,O=C(NC1CCc2ccccc21)C12CN(Cc3ccccc3)CC1C(c1cccc([N+](=O)[O-])c1)=NO2 (stereo unspecified),inactive
21,Cc1ccc(N2C(=O)CC(Sc3ncn[nH]3)C2=O)cc1 (stereo unspecified),4.61 µM (active)
22,Cc1cccc(NC(=O)Cn2c(=O)n(CCC(C)C)c(=O)c3cccnc32)c1,inactive

row,SMILES,Potency
1,O=C(CSC1=Nc2ccccc2C2=NC(c3ccccc3)C(=O)N12)NCC1CCCO1 (stereo unspecified),inactive
2,O=S(=O)(c1cccc(C(F)(F)F)c1)N1CCN(c2cnccn2)CC1,inactive
3,CCN(CCCNC(=O)Cn1ncc2c([nH]c3ccccc32)c1=O)c1cccc(C)c1,inactive
4,Cc1cccc(NC(=O)COC(=O)c2ccccc2OCc2cccc(Br)c2)c1,22.4 µM (active)
5,O=C(NCc1cccnc1)c1cccnc1Sc1ccc(Cl)cc1,inactive
6,CC(=O)c1ccc(NC(=S)N(Cc2ccccc2)C(C)C2CC2)cc1 (stereo unspecified),inactive
7,CCC1(C)Cc2c(sc3[nH]c(=S)n(Cc4ccccc4)c(=O)c23)CO1 (stereo unspecified),18.4 µM (active)
8,OC[C@@H]1CN(Cc2ccc(-c3ccccc3)cc2)C[C@H](n2cnc3c(NC4CCCC4)ncnc32)O1,1.3 µM (active)
9,Cc1nc2nc(C)c(NS(=O)(=O)c3ccc(C(C)(C)C)cc3)c(=O)n2[nH]1,inactive
10,CCN(c1ccccc1)S(=O)(=O)c1cccc(C(=O)O)c1,inactive
11,O=C(O)c1cccc(NC(=O)c2cc(-c3cccc(Cl)c3)nc3ccccc23)c1,inactive
12,O=C1/C(=C\Nc2ccccc2)CCN1c1ncccn1,inactive
13,Cc1c(C(=O)N(C)CCc2cnn(C)c2)oc2c(F)cccc12,inactive
14,CCOc1ccc(CN(Cc2ccco2)C(c2cccs2)c2nnnn2C(C)(C)C)cc1 (stereo unspecified),16.4 µM (active)
15,CCCCn1c(N)c(N(CC(C)C)C(=O)C2CSC3(C)CCC(=O)N23)c(=O)[nH]c1=O (stereo unspecified),inactive
16,CCOCCc1c(O)nc(SCC(=O)NCc2ccco2)[nH]c1=O,inactive
17,CC1(C)CCc2nc(SCc3ccccc3)c(C#N)cc2C1,inactive
18,CC(=O)Nc1ccc(S(=O)(=O)NC(C)C(=O)OCC(=O)NC2CCCC2)cc1 (stereo unspecified),inactive
19,Brc1ccccc1/C=N/Nc1nc2ccccc2o1,inactive
20,COC(=O)c1ccc(S(=O)(=O)N(CCO)Cc2ccccc2)n1C,inactive
21,CCCCOc1ccc(NC(=O)[C@@H]2CCCN2C(=O)C2CCN(S(=O)(=O)c3ccc(C)cc3)CC2)cc1,inactive
22,COc1ccc(CC2(CO)CCN(Cc3cnn(C)c3)CC2)cc1,inactive

row,SMILES,Potency
1,Cc1ccccc1N1CCN(CC(=O)NCc2ccc(Cl)cc2)CC1,inactive
2,C=CCn1c(COc2ccccc2F)nnc1SCC(=O)N1CC(=O)Nc2ccccc21,inactive
3,O=C(NN=Cc1ccc([N+](=O)[O-])cc1)C1CC1,inactive
4,Cc1ccc(C(=O)NCCSc2c(C)[nH]c3ccccc23)cc1C,25.9 µM (active)
5,O=C1CCC(C(=O)N2CCCCO2)CN1Cc1cccc(C(F)(F)F)c1 (stereo unspecified),inactive
6,CCC(C)(C)NC(=O)C(c1ccc(O)cc1)N(C(=O)Cn1nnc2ccccc21)c1ccc(NC(C)=O)cc1 (stereo unspecified),inactive
7,COc1ccc(OC)c(-c2csc(NC(=O)COC(=O)C3CC3)n2)c1,inactive
8,Cc1nnnn1/C(=C\c1ccccc1)C(=O)OCC(=O)N1CC2(C)CC1CC(C)(C)C2 (stereo unspecified),14.6 µM (active)
9,O=C(Nc1ccncc1)c1ccc(Cl)c([N+](=O)[O-])c1,14.6 µM (active)
10,CN(C(=O)COC(=O)c1nc(Cl)ccc1Cl)C1CCS(=O)(=O)C1 (stereo unspecified),inactive
11,CO/N=C(\N)c1ccc([N+](=O)[O-])cc1,inactive
12,CC(Sc1nc2ccccc2c(=O)n1Cc1ccco1)C(=O)c1ccccc1 (stereo unspecified),inactive
13,O=C(NC1CCN(Cc2ccccc2)CC1)c1c(F)cccc1F,inactive
14,COc1ccc(C(=O)NC2CCCc3c2cnn3-c2cccc(C)c2C)c(OC)n1 (stereo unspecified),8.2 µM (active)
15,C=Cn1cc[n+](CC(=O)c2ccc(OC)c(OC)c2)c1,inactive
16,O=C(CCCN1C(=O)/C(=C/c2ccccc2)SC1=S)Nc1ccc(O)cc1,inactive
17,Cc1cc(C(=O)NNS(=O)(=O)c2ccccc2C(F)(F)F)nn1C(C)(C)C,inactive
18,Cc1ccc(O)c(NC(=O)c2cc(-c3ccc(F)cc3)no2)c1,inactive
